This passage reports inhibition results from ChEMBL document CHEMBL3433997, “St. Jude Leishmania screening dataset” (2016).

Format in all cases: functional
The target in assay [1] is Solute carrier family 2, facilitated glucose transporter member 1 (Homo sapiens) (UniProt P11166). Briefly: ST_JUDE_LEISH: Cytotoxicity at 2uM final concentration against transgenic Leishmania Mexicana promastigotes LmGLUT1 that are glucose transport deficient and complemented with the human glucose transporter GLUT1. Activity is measured by DNA content using SYBR green in vitro.

Assay [2] has as its target Hexose transporter 1 (Plasmodium falciparum) (UniProt O97467). The assay can be described thus: ST_JUDE_LEISH: Cytotoxicity at 2uM final concentration against transgenic Leishmania Mexicana promastigotes LmPfHT that are glucose transport deficient and complemented with the Plasmodium falciparum hexose transporter. Activity is measured by DNA content using SYBR green in vitro.

Assay [3] addresses Glucose transporter (Leishmania mexicana) (UniProt O61059). The assay can be described thus: ST_JUDE_LEISH: Cytotoxicity at 2uM final concentration against transgenic Leishmania Mexicana promastigotes LmGT2 that are glucose transport deficient and complemented with the L. Mexicana glucose transporter 2. Activity is measured by DNA content using SYBR green in vitro.

Sequence of Solute carrier family 2, facilitated glucose transporter member 1 (Homo sapiens) (P11166 whole entry): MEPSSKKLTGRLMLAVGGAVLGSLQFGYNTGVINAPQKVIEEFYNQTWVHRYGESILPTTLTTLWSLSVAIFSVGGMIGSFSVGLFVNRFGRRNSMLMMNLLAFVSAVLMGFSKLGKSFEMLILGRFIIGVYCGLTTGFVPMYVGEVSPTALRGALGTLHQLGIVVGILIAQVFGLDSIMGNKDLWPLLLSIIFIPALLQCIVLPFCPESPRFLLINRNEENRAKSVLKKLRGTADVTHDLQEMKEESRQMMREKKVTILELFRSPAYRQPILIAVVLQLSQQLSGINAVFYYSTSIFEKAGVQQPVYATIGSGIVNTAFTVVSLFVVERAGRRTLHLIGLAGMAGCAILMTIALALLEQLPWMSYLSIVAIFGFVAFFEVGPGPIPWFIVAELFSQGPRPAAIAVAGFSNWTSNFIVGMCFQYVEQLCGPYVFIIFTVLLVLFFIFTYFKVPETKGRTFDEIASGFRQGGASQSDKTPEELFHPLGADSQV

For the molecule `Fc1ccc(Nc2ccnc3cc(-c4cccc(CN5CCCCC5)c4)ccc23)c(Cl)c1`, the inhibition in assay [1] is 4.23%; in assay [2], 3.95%; in assay [3], 3.3%.
Take `CCN1CCN(CCCCNc2c3ccccc3nc3ccccc23)CC1`: the results for the inhibition in assay [1], in assay [2] and in assay [3] were 20.5%, 8.76% and 10.7%, respectively.
Turning to `CN1CCCC(OC(=O)c2ccccc2)C1` (centres undefined), the inhibition came out at 4.26% in assay [1], 3.71% in assay [2] and 3.1% in assay [3].
On to `CCCSc1nc2c(c(=O)n1CCc1ccccc1)C1(CCCC1)Cc1ccccc1-2`, for which the inhibition was -1.58% in assay [1], 1.38% in assay [2] and 0.24% in assay [3].
As for `CC(=O)c1nccc(C)c1N`, the inhibition came to 2.66% in assay [1], 1.53% in assay [2] and 2.57% in assay [3].
For `O=c1cc(NCCCNCc2ccccc2-c2ccccc2)[nH]c2ccccc12`, the inhibition in assay [1] stood at 2.76%; in assay [2], 3.22%; in assay [3] it was 1.59%.
On to `Cc1cc(Nc2ccccc2)nc(Nc2ccccc2C)n1`, for which the results for the inhibition in assay [1], in assay [2] and in assay [3] were 5.24%, 4.32% and 0.47%, respectively.
In the case of `CC(C)c1ccc(CN2CCC(NC(=O)c3ccc(-c4cccc(Cl)c4)s3)CC2)cc1`, the inhibition came out at 5.24% in assay [1], 4.2% in assay [2] and 7.5% in assay [3].
Regarding `Cc1cccc2nc(-c3cccc(-c4ccc(CNCc5ccccc5)cc4)c3)[nH]c12`, the results for the inhibition in assay [1], in assay [2] and in assay [3] were 5.37%, 3.63% and 1.78%, respectively.
Take `CC(C)C[C@H](NC(=O)c1cc(-c2ccc(F)cc2)no1)C(=O)O.CC(C)C[C@H](NC(=O)c1conc1-c1ccc(F)cc1)C(=O)O`: the values for the inhibition in assay [1], in assay [2] and in assay [3] were 1.19%, 2.32% and 2.96%, respectively.
Taken in the same sequence, the figures for `O=C(Nc1cccc(CN2CCCN(Cc3ccc(O)cc3)CC2)c1)c1ccc(-c2ccccc2)cc1` were 1.14%, 0.52% and -2.97%.
Consider `Cc1cccc(NC(=O)Nc2ccc(I)c(OCCN(C)C)c2)c1C`, for which the inhibition in assay [1] was determined as 15.2%; in assay [2] it was 9.78%; in assay [3], 10.1%.
Take `O=C(Nc1cc(F)cc(F)c1)NC1CCN(CCCCCNC(=O)C2CC2c2ccc(Cl)c(Cl)c2)CC1` (centres undefined): the inhibition was 0.3% in assay [1], -0.08% in assay [2] and -2.77% in assay [3].
